Source: PMC5540273 (PLoS ONE, 2017)

Experiments:
Conditions in all cases: concentration: 1 μM, replicates: in singlicate; n = 1
[1] = system: MERTK
[2] = system: MET
[3] = system: T1, MINK
T1 construct: gene MINK1

[4] = system: MKK7
[5] = system: MKNK1
[6] = system: MKNK2
[7] = system: T2, MLCK
T2 construct: gene MYLK3

[8] = system: T3, MLK1
T3 construct: gene MAP3K9

[9] = system: MLK2
[10] = system: MLK3
[11] = system: MRCKA
[12] = system: T4, MRCKB
T4 construct: gene CDC42BPB

[13] = system: MST1R
[14] = system: T5, MST1
T5 construct: gene STK4

[15] = system: T6, MST2
T6 construct: gene STK3

[16] = system: T7, MST3
T7 construct: gene STK24

[17] = system: MST4
[18] = system: MTOR
[19] = system: MUSK
[20] = system: MYLK2
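Further: KINOMEscan kinase panel screen.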

Row | SMILES | %Inh [1] [%] | %Inh [2] [%] | %Inh [3] [%] | %Inh [4] [%] | %Inh [5] [%] | %Inh [6] [%] | %Inh [7] [%] | %Inh [8] [%] | %Inh [9] [%] | %Inh [10] [%] | %Inh [11] [%] | %Inh [12] [%] | %Inh [13] [%] | %Inh [14] [%] | %Inh [15] [%] | %Inh [16] [%] | %Inh [17] [%] | %Inh [18] [%] | %Inh [19] [%] | %Inh [20] [%]
1 | Nc1nc(-c2ccccn2)c(-c2ccnc3ccccc23)s1 [GW548057] | 2 | 0 | 56 | 14 | 1 | 0 | 0 | 0 | 0 | 0 | 8 | 0 | 50 | 0 | 0 | 16 | 0 | 31 | 0 | 9
2 | COc1ccc(NC(=O)c2ccc(-c3cc(-c4nnc(C)o4)ccc3C)cc2)cc1 [GW595885] | 21 | 0 | 0 | 34 | 2 | 12 | 0 | 0 | 0 | 11 | 0 | 3 | 34 | 0 | 0 | 0 | 0 | 14 | 12 | 0
3 | Clc1cccc(-c2nc(Nc3ccncc3)c3ccccc3n2)c1 [GW873004] | 7 | 33 | 16 | 0 | 18 | 0 | 0 | 2 | 16 | 0 | 3 | 42 | 0 | 27 | 45 | 9 | 0 | 36 | 0 | 0
4 | CC(C)N1CCC(n2cnc(-c3ccc(F)cc3)c2-c2ccnc(N)n2)CC1 [SB-223132] | 0 | 14 | 7 | 0 | 2 | 0 | 0 | 0 | 4 | 0 | 18 | 0 | 0 | 0 | 0 | 29 | 0 | 27 | 0 | 6
5 | CSc1nn2c(=O)cc(N3CCOCC3)nc2n1Cc1cccc(Cl)c1Cl [GSK2347225] | 40 | 0 | 21 | 0 | 20 | 2 | 13 | 0 | 4 | 11 | 29 | 4 | 59 | 6 | 0 | 4 | 0 | 28 | 16 | 15
6 | CC(C)(C)OC(=O)NC1CCCN(c2cc(-c3ccc4c(N)n[nH]c4c3)nc(N)n2)C1 (centres unmarked) [GSK2286096] | 18 | 0 | 11 | 0 | 12 | 10 | 0 | 0 | 0 | 0 | 9 | 0 | 31 | 0 | 0 | 6 | 0 | 8 | 0 | 24
7 | CS(=O)(=O)CCNCc1nc(-c2ccc3ncnc(Nc4ccc(OCc5cccc(F)c5)c(Cl)c4)c3c2)cs1.Cl [GW583340] | 0 | 0 | 0 | 0 | 0 | 0 | 0 | 0 | 0 | 0 | 0 | 0 | 38 | 0 | 8 | 15 | 0 | 4 | 0 | 0
8 | Cc1cc(N2CCC(NS(=O)(=O)c3ccc(F)cc3)CC2)nc(Nc2cccc(C#N)c2)n1.O=C(O)C(F)(F)F [GSK1653537] | 39 | 0 | 0 | 0 | 7 | 3 | 0 | 12 | 0 | 15 | 0 | 0 | 17 | 8 | 0 | 7 | 0 | 6 | 8 | 0
9 | O=C(Nc1n[nH]c2nc(-c3ccco3)c(Br)cc12)c1ccc(CN2CCCC2)cc1.O=C(O)[C@H](O)[C@@H](O)C(=O)O [SB-742352] | 22 | 0 | 0 | 0 | 0 | 0 | 69 | 0 | 0 | 10 | 0 | 0 | 0 | 0 | 17 | 0 | 9 | 0 | 9 | 96.3
10 | Cl.c1ccc(Cn2ncc3cc(Nc4ncnc5ccccc45)ccc32)cc1 [GW273749] | 9 | 0 | 0 | 0 | 6 | 30 | 0 | 0 | 0 | 0 | 10 | 0 | 27 | 0 | 8 | 0 | 0 | 8 | 0 | 2
